In PubChem BioAssay AID1508600 (Functional Genomics Laboratory (NCATS/FGL), 2020):
About 3,700 (7%) of roughly 53,000 sequences were called active.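 The calls were made as follows: active = gene knockdowns whose robust z-score for IL-1 alpha signal is at least 2 or at most -2, so actives lie on both sides; inactive = the rest.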 The entries come from a sample that favours actives as a whole.

Assay: Components of the Cytosolic LPS Sensing Pathway: Gene Identification via Genome-wide siRNA Screen;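 also: robust z of the log signal after scaling to non-targeting control siRNA wells of the plate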
Conditions: RAW264.7 macrophages, IL-1a HTRF, actives lie on both sides, screened at 100 nM (by protocol), cells primed 5 h with Pam3CSK4 first
In short: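 IL-1a HTRF of supernatants after 24 hour LipidA transfection of Pam3CSK4-primed (5 hours) RAW264.7 cells, 48h post-siRNA transfection (100 nM). Scores: percent of plate negative-control median, then log-based robust z-score.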
For GCAUUUGUGGCCUAUGCUCTT against Naprt, the z-score was -2.16 (active). In the case of GGAGACUUUCCAUUUGAAGTT against Fnbp1l, the z-score was -0.188 (inactive). For GGAUGCUCAUGCUAAGCAGTT against Krt7, the z-score was 0.547 (inactive). For “CCGAGUGGUUAGCUACCAGTT against Ccl24”, the z-score was 2.4 (active). For GCCACAUCGUAGACAAGUATT against Zfp41, the z-score was -2.71 (active). With GGCUUUAGGUAGUAGUCUCTT against Kansl2 the z-score was -2.9 (active). In the case of GGCGAAGGUGUAGAAUCUCTT against Samd12, the z-score was 2.48 (active). In the case of GCUUCACUCCACCUUUCAGTT against Prkcg, the z-score was 0.767 (inactive). For CGGAUUUUGAAGUACACCGTT against Alg8, the z-score was 0.207 (inactive). In the case of CCUGCUAAUGUUUGUAAGUTT against Sowahc, the z-score was 1.37 (inactive). With GGGACUAUAAGGAACCAGGTT against Fmo3 the z-score was -0.35 (inactive). With CGUGGUGCAGAAUUUUUAUTT against Cldn14 the z-score was 1.13 (inactive). With CCCAUGCUUAUUACCGAGATT against Rab37 the z-score was 0.0517 (inactive). In the case of CCUAAUGGAAGGGAAGCCATT against Cox19, the z-score was -2.06 (active). With CCUCCAUUGAUACUCAAGUTT against Pycr1 the z-score was 0.0219 (inactive). In the case of GGUCUUCUUCGUGUUCAUCTT against Olfr281, the z-score was -0.0815 (inactive). In the case of GCUCGGCUUUAGAGACCUATT against Cox19, the z-score was 0.379 (inactive). For “GGCAGAUGGUAUCAGCUGUTT against Cd248”, the z-score was -1.11 (inactive). In the case of GGCUAUCCUCUUUUACCAUTT against Dele1, the z-score was -0.374 (inactive). For GGUAGAAAUUUACCUCAUUTT against Dusp4, the z-score was -1.42 (inactive). In the case of CCCAAAUUGAUCCUAGCCUTT against Prkar1b, the z-score was 0.307 (inactive). For CCCAAGUGGUAAGAUUGGUTT against Rps3, the z-score was 0.123 (inactive). In the case of GGUUAUUACCCAGUUCACGTT against Pramel1, the z-score was -0.668 (inactive). In the case of GGAAGUGGACCAUUUCUUUTT against Olfr1359, the z-score was 0.719 (inactive). In the case of GGAGAUGAACCAUUAUGUCTT against Mycbp, the z-score was -2.03 (active). With GGAGGAGCUUAGCCCUUUUTT against Bad the z-score was 2.28 (active). In the case of GGAAGAGAAACGACAAAAUTT against Olfr293, the z-score was 1.46 (inactive). With GGUGAUGAUCCCAUGGGUUTT against Ube2g2 the z-score was -0.289 (inactive). With GGUGCUAGUGUAUGAAUUATT against Nsun5 the z-score was 2.39 (active). For GGUUUUUCUGUCAAGUGCUTT against Lgr5, the z-score was -0.303 (inactive). In the case of CCAGGAUCAUUCUUCUGAATT against Chrna7, the z-score was -0.563 (inactive). For GGAGAAGAAGGGAAAGCAUTT against Tub, the z-score was -1.4 (inactive). With GGGACAGUGGACCAUUAUGTT against Rnf8 the z-score was -2.41 (active). For CGUAUGCAGAACAACAUUUTT against Klhl2, the z-score was 1.77 (inactive). For GGACAGAUGAAGCUGCAUUTT against S100a4, the z-score was -0.422 (inactive). In the case of CGUACUGGUACGGAAGCGUTT against Adck1, the z-score was 0.279 (inactive). In the case of GGACGUGACAGACAUUAUUTT against Htr5b, the z-score was -2.81 (active). With GGAGACAGUUCAGAAGUGGTT against Glp2r the z-score was 0.0837 (inactive). With GGAAAAUCUUGACUUCAUCTT against Cbwd1 the z-score was -0.316 (inactive). In the case of GGAGAAAGCUUACUGCCUUTT against Lrrc6, the z-score was -0.959 (inactive). With GUUUGGCCGAGUUCAUUUCTT against Pigu the z-score was 0.759 (inactive). For GGCAGAUUGUGAAAAAACUTT against Slc9a6, the z-score was -0.503 (inactive). With GCUCGUACAUCUAUGGCUATT against Psmb6 the z-score was -0.633 (inactive). For GGUCCAAGAGGAAAGACAATT against Adarb2, the z-score was 0.67 (inactive). For GCGAUGCUGGCAAGUAUGUTT against Robo1, the z-score was 0.45 (inactive). With GGUGUUGUCAGAAGUUUAATT against Slc22a13b the z-score was 1.8 (inactive). For CGUGAUGGGACUUGAGAAGTT against Teddm1a, the z-score was -0.454 (inactive). In the case of GGUCUACGCUAUCCUAGUUTT against Grin1, the z-score was -2.23 (active). In the case of GGAAGAUAUUGGUAAAAACTT against Uba1y, the z-score was 0.584 (inactive). With GCAGCUAAGAAGACCACUATT against Zfp185 the z-score was 2.15 (active). For GGAGUUAGAAUUGAACCUUTT against Mr1, the z-score was -1.49 (inactive). In the case of GGAUUACGGUGGGAUCAUGTT against Faxc, the z-score was -1.38 (inactive). For GCAUGCUUUCUGAAUACAATT against Cdk8, the z-score was 2.17 (active). For GGGUUCAAUAACCACAUCATT against Ttc13, the z-score was -2.13 (active). With GGUGAAAUGGAUCGUCCUCTT against Nme8 the z-score was -0.926 (inactive). For GGCAUUUCUUUCACUAGCUTT against Olfr618, the z-score was 0.833 (inactive). With GGUGACUUGGAAGAGCCCATT against Il1rapl2 the z-score was -0.637 (inactive). For GGAUCGGUGAGAUUGUAGCTT against Phyhd1, the z-score was -0.177 (inactive). In the case of CGGUUCCAACCUUGAAAAATT against H1f10, the z-score was -0.676 (inactive). For GGUGCUCUCAGGAAAGUUGTT against Olfr1157, the z-score was 0.82 (inactive). In the case of GGGUGACCUUUCCAGAUGATT against Cldn13, the z-score was -0.846 (inactive). In the case of GGAAGAGCAGGAGGAAACATT against Mea1, the z-score was -2.01 (active). For GGUACUCCUAGAACUCUACTT against 2410002F23Rik, the z-score was 1.01 (inactive). For GCAGCACAGUACUAUCUCGTT against Ttc4, the z-score was -0.339 (inactive). With GGUUUCAUUUUUCGAGGAGTT against Cit the z-score was -0.269 (inactive). With GGAGGAAUACCAGGAAUACTT against Sncb the z-score was 0.33 (inactive). For GGUGGAAGAUGAGAAAGAGTT against Tmem139, the z-score was -1.21 (inactive). For GGAUACCAAGAUUCCAAAUTT against Pik3r4, the z-score was 2.19 (active). With GGUUUGAGUGGAAAAUUCATT against Csn1s2b the z-score was 0.904 (inactive). With CGACAUAGCUUCUGUACUGTT against Spaca9 the z-score was -1.42 (inactive). In the case of GGCCUUUUCUUCUUUUUGUTT against Mill1, the z-score was 0.653 (inactive). In the case of GGCAAAGCACCUUUAUCUGTT against G430095P16Rik, the z-score was -0.664 (inactive). In the case of GCAACAAAUCAGAUUUGACTT against Dhdh, the z-score was 0.246 (inactive). With CGGCUUGCUACUUUGGAACTT against Gda the z-score was 2.55 (active). For GGAGCUGUGCAAGAGGAAATT against Wnt16, the z-score was 1.01 (inactive). For GGCCAUUUUGGAUCAUACATT against Actl6a, the z-score was -1.06 (inactive). In the case of GCAGGUGAAGAGUGAUUUUTT against Il10, the z-score was 0.318 (inactive). With GGAGAAGGAUGGAGUGUUUTT against Brms1l the z-score was 1.8 (inactive). With GGUUCUAUGCUGAAGGUCATT against Lhfpl2 the z-score was 0.358 (inactive). In the case of GGAACUUGGAAUUUAGUUGTT against Pla2g4b, the z-score was 1.43 (inactive). With GGUAAAAGCUACCAUUCAGTT against Ap2a2 the z-score was -0.947 (inactive). For GGCACCUUUCAACGUAACCTT against Ntn3, the z-score was 1.32 (inactive). With GGCGAAUGGAAGAUAAUGCTT against Stxbp3 the z-score was -0.233 (inactive). With GGAGGCAGAUGCUGGAAUCTT against Defb3 the z-score was 4.19 (active). In the case of GGAGGGACACAGAGAUUACTT against Auh, the z-score was 5.05 (active). For GGCUUCUUCACUGAAAUUCTT against 1700074P13Rik, the z-score was -1.1 (inactive). With CCUAAACCCAUUCCAGUCUTT against Dpm3 the z-score was 0.104 (inactive). For CCCAGGACGACGACUUUUUTT against Pnmal1, the z-score was -0.0664 (inactive). With GGACAAGUGCCUCUCACCATT against Glis2 the z-score was -3.25 (active). In the case of CGCUACGUCCAGUAUCACCTT against Tmem192, the z-score was -0.471 (inactive). With CCCAUCAUCUUCCCAUUCGTT against Olfr146 the z-score was -0.204 (inactive). For GCAUAUAAUGUCUAACUCGTT against Eml4, the z-score was -0.0328 (inactive). In the case of GGAGAGUGCUGAUGUUCUGTT against Rhox6, the z-score was 2.26 (active). In the case of CGCACUUUGGCUUGUAAUUTT against Smad6, the z-score was 0.327 (inactive). With CCCUGGUUGUUUGUAGAGUTT against Armt1 the z-score was 2.38 (active). With GGACUCAGAAGUGAACAUATT against Spata7 the z-score was -0.916 (inactive). For GGAGCUGGAAGAGUGGUAUTT against Clta, the z-score was -0.535 (inactive). For GCGACUUCAGAUUUCAUUATT against Srsf2, the z-score was -0.439 (inactive). In the case of GGACAAGGCUGCUACUUCATT against Pou6f2, the z-score was 1.74 (inactive). For GCUGUCCUACUGAGCUUGCTT against Gdpgp1, the z-score was -0.0224 (inactive). For CCAGAAAUUGACAAAAAGUTT against Etfa, the z-score was 0.492 (inactive). For GGAGUACCUGUGGUGCAUUTT against Ahcy, the z-score was 0.213 (inactive). In the case of GGCUGAAGGAGCAAUCAAATT against L3mbtl3, the z-score was 1.85 (inactive). In the case of GGUCAAGUGUAACAAAGAATT against Bcorl1, the z-score was -0.417 (inactive). With GGAAAGCUUCAGAAUCUAATT against Bckdk the z-score was -0.365 (inactive). For GGAAUUGGCAUCCUUAAGCTT against Cops3, the z-score was 2.43 (active). With GCCUUAGGCAUUUAGAUUUTT against Zbed4 the z-score was 1.33 (inactive). In the case of CCAUAUGUCCUGUUUAAGATT against Grik2, the z-score was 0.304 (inactive).
